# Assay outcomes (PubChem)
# Shown are actives, neighbours in structure and some others; about 7.5% of the full set was active somewhere.
# FLuc counter: inhibits or activates purified firefly luciferase, miR-21 counter-screen; P08659; purified FLuc, Km substrates, luminescence inhibition; Potency, µM (top dose mostly 57.5 µM), for inactives: top-dose activity change, negative = inhibition, actives largely listed as inhibitors; AID 588342; actives 6.9% (n = 360,000);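 also: plate controls were vehicle for no effect and reference inhibitor for full effect; nearly all actives have a fitted effect of over 55% in size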
# Target sequence (P08659 whole entry, looked up): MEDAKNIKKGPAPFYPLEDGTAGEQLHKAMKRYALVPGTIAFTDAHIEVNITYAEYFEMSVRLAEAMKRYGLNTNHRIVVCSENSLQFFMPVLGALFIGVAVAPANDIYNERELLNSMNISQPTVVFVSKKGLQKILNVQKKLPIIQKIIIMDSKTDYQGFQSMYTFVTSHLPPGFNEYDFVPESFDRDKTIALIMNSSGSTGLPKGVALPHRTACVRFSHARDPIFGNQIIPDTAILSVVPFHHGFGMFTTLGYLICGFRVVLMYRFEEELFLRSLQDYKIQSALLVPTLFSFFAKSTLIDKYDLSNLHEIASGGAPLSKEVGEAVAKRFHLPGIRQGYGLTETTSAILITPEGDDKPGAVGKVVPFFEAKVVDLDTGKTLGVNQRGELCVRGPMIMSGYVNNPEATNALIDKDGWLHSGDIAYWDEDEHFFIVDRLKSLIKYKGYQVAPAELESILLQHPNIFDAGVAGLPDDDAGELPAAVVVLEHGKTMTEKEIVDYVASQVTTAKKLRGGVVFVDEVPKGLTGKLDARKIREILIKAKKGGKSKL
#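 Biochemical qHTS of compounds, final roughly 60 µM downward over six points, against 10 nM purified firefly luciferase using Km concentrations of substrates (10 uM D-luciferin, 10 uM ATP) in Tris acetate pH 7.5 buffer; luminescence output.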
# ELG1 genotox: induces genotoxicity in HEK293T cells with luciferase-tagged ELG1. HEK293T ELG1-luciferase reporter, luminescence, 16 h. Potency, µM (series often up to 46 µM), for the others: at the top dose activity change, positive = activation, hits mostly activators. actives 1.3% (n = 330,000). AID 504466; also: % of control where 0% means no effect; nearly all actives have a fitted effect of over 60% in size
#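 ELG1-luciferase HEK293T cells, 2,000/well; compound pinned in; 16 hr, 37 °C, 5% CO2; ONE-Glo, 30 min RT; luminescence on CCD imager.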
# Rab9 prom act: activators of Rab9 promoter. Huh7 Rab9 promoter-luciferase reporter, luminescence, 24 h. Potency, µM (titrated, usually from 9.22 µM), for the others: at the top dose activation, negative = inhibition, actives largely listed as activators. actives 2.8% (n = 320,000); also: % of control where 0% means no effect; nearly all actives have a fitted effect of over 60% in size
#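 Promoter activation is measured as luciferase luminescence in Huh7 cells stably transfected with a Rab9 promoter–luciferase construct, following 24 h compound exposure at 37 °C and 10 min reagent incubation at ambient temperature.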
# NPC1 prom act: activates the NPC1 promoter | Huh7 NPC1 promoter luciferase reporter, 24 h | Potency, µM (series often up to 9.22 µM), for inactives: at the top dose activation, actives largely listed as activators | actives 2.4% (n = 320,000) | AID 485313; also: % of control where 0% means no effect; nearly all actives have a fitted effect of over 60% in size
#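 Readout is luciferase luminescence, reflecting NPC1 promoter activation in stably transfected Huh7 cells after 24 h compound exposure at 37 °C in reduced-serum medium with 10% FBS.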
# SMN2 splice enh: SMN2 splice variant enhancement; HEK293 SMN2-luciferase splicing reporter, luminescence, 30-36 h; Potency, µM (doses to about 46.1 µM), for the others: at the top dose activity change, positive = activation, hits mostly activators; actives 2.8% (n = 210,000); AID 1458; also: % of control where 0% means no effect; nearly all actives have a fitted effect of over 55% in size
#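 HEK293 cells carry an SMN2 minigene-luciferase reporter in which exon 7 inclusion puts luciferase in frame. Cells were seeded at 2000 cells/well, attached for 10-12 hours, then exposed to compounds for 30-36 hours at 37C before ONE-Glo luminescence.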
# Luc counter: Kinase-Glo luciferase inhibition (counter-screen); Q27757; Kinase-Glo luciferase, ATP luminescence, 8 min; Potency, µM (top dose mostly 38.3 µM), without a hit: top-dose activity change, negative = inhibition, usual class: inhibitors; actives 0.28% (n = 200,000); also: % is scaled to controls: 0 for no effect and ±100 for the full control effect; nearly all actives have a fitted effect of over 60% in size
#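 Light output from Kinase-Glo luciferase with luciferin and 10 uM ATP in 50 mM imidazole pH 7.2, KCl, MgCl2, Tween 20, BSA; compound pin-delivered, 8-min ambient incubation, then luminescence read.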
# Starred values were filed as active, the others as inactive; ? = inconclusive; . = not tested or not shown; [ ] = remark or other dose. Calls follow the shape of the dose curve; as a rule, active = well fitted curve in the direction sought with a large enough effect; inconclusive = small, poorly fitted or top-dose-only effect, or another doubt; inactive = no such curve, though single readings can be large; an effect the other way counts as inactive or inconclusive. Potency is read from the fitted curve at half-maximal effect.
SMILES,FLuc counter,ELG1 genotox,Rab9 prom act,NPC1 prom act,SMN2 splice enh,Luc counter
CC(=O)Nc1nc(-c2ccc(Cl)cc2)ns1,11µM*,17%,4µM*,?,?,2%
COCc1c(C(=O)Nc2nc(C)cs2)oc2ccccc12,?,-1%,1%,-1%,15%,-2%
COc1cc(CN2CCc3nc(Nc4ccc5c(c4)OCCO5)ncc3C2)cc(OC)c1OC,15µM*,.,.,.,.,.
O=C(Oc1ccc(F)cc1)c1nc(SCc2ccccc2F)ncc1Cl,3%,.,.,.,11%,.
CCc1ccc(NC(=O)C(=O)NCC(c2ccc3c(c2)OCO3)N2CCN(C)CC2)cc1 (stereo not drawn),0%,.,.,.,.,.
COc1cc(-c2cc(C(=O)N3CCCCCC3)c3ccccc3n2)cc(OC)c1OC,-10%,1%,-34%,-4%,.,.
CCN(CC)S(=O)(=O)c1ccc2c(c1)N(CC(=O)NCCCN1CCN(c3ccc(OC)cc3)CC1)C(=O)CO2,0%,.,.,.,.,.
O=C(Nc1ccc(Br)cc1F)c1ccc2c(c1)OCCO2,0.54µM*,?,0.13µM*,0.28µM*,.,.
COc1cccc(NC(=O)CSc2nc3ccccc3c(=O)n2C)c1,2%,-7%,-13%,-4%,.,.
Oc1ccccc1/C=N/Nc1nccnc1Cl,17µM*,13µM*,-17%,-25%,-86%,?
Cc1ccc2nc(Nc3ccc4[nH]c(=O)[nH]c4c3)c(-n3nc(C)cc3C)nc2c1,0.85µM*,?,?,25%,18µM*,0%
COc1cccc2oc(-c3ccccc3)cc(=O)c12,.,.,.,.,.,16µM*
COc1ccc(C(=O)/C=C/c2ccc(C)cc2)c(OC(=O)c2ccc([N+](=O)[O-])cc2)c1,6.7µM*,6%,21%,25%,5%,1%
CCC1CCCCN1C(=O)CCS(=O)(=O)c1cc2c(cc1C)NC(=O)CO2 (stereo not drawn),-3%,.,.,.,.,.
O=C(COc1ccccc1Cl)Nc1cccc(S(=O)(=O)NC2=NCCCCC2)c1,19µM*,-4%,-2%,-2%,.,.
Cc1ccc2nc(NC(=O)c3ccc(OCC4CCCO4)cc3)sc2c1 (stereo not drawn),3µM*,-6%,?,?,-45%,0%
O=C(/C=C/Nc1ccc(Br)cn1)c1cccc(OC(F)F)c1,2.7µM*,?,2.2µM*,2.8µM*,.,.
Cc1c(CC(=O)N2CCC(C(=O)O)CC2)c(=O)oc2cc3c(cc12)CCC1(CCCCC1)O3,12µM*,8%,3%,-3%,.,.
O=C(Nc1ccc2c(c1)OCO2)c1cc(-c2cccc(O)c2)on1,2.1µM*,10%,-2%,7%,.,.
Cc1ccc2oc(-c3ccc(Cl)c(NC(=O)c4cc5ccccc5o4)c3)nc2c1,12µM*,.,.,.,6%,.
COc1cccc(-c2nccc(NCc3cccc(C)c3)n2)c1,.,.,.,.,11µM*,-4%
O=C(NCc1ccco1)c1cc(-c2cccnc2)nc2ccccc12,-5%,-2%,-8%,-5%,-7%,1%
O=C(COC(=O)c1ccco1)Nc1nc2ccc([N+](=O)[O-])cc2s1,19µM*,-4%,1%,-2%,.,.
Clc1ncccc1-c1nc2ccccc2s1,15µM*,?,-2%,26%,.,-8%
COc1ccc(OCc2csc(N)n2)cc1,?,?,2.8µM*,?,13µM*,-9%
SMILES,FLuc counter,ELG1 genotox,Rab9 prom act,NPC1 prom act,SMN2 splice enh,Luc counter
COc1ccc(C(=O)O)cc1S(=O)(=O)Nc1cccc(C(F)(F)F)c1,0%,-1%,-6%,-2%,8%,3%
CC(=O)/C(N=Nc1cc(C)ccc1O)=C(\C)O,3%,2%,5%,22%,.,-12%
COc1cc(-c2nnc(SCc3c(F)cccc3Cl)o2)cc(OC)c1OC,0%,1%,0%,-2%,4%,-3%
Cc1cccc(CNc2ccnc(-c3ccoc3)n2)c1,.,.,.,.,-35%,-8%
CN(C)c1ccc(C(=O)C(=O)c2ccccc2)cc1,24µM*,17%,?,18%,.,.
c1ccc(-c2csc(Nc3ncccn3)n2)cc1,0.6µM*,1.3µM*,0.35µM*,0.63µM*,2.5µM*,-17%
Oc1ccc(Br)cc1/C=N/n1cnc2ccccc21,8.5µM*,18%,?,?,26%,-6%
Cc1ccc(-n2c(C)cc(C(=O)CSc3nncs3)c2C)cc1,3µM*,?,0.5µM*,1µM*,12%,-10%
Cc1ccc(/C=N/NC(=O)C[n+]2ccccc2)s1,-1%,7%,2%,0%,.,.
CCOc1ccc(OCc2ccc(C(=O)N3CCOCC3)cc2)cc1,?,5%,30%,29%,-10%,-2%
O=C1C[C@H]2[C@H](CO)[C@@H](OC(=O)c3ccc(-c4ccccc4)cc3)C[C@H]2O1,5.4µM*,16%,?,?,.,.
Nc1nnc(-c2ccncc2)s1,6%,0%,3%,-5%,24%,-5%
CC(C)(C)c1ccc(C(=O)NCCc2csc3nc(-c4ccccc4F)nn23)cc1,12µM*,.,.,.,.,.
COc1cccc(NC(=O)CN(C)C(=O)c2cc(-c3cccc(Br)c3)nc3ccccc23)c1,?,-25%,2%,1%,.,.
COc1ccccc1/C=N/NC(=O)c1csc(C)c1C,3.4µM*,12%,28%,14%,23%,-9%
Clc1ccc(-c2nnc(SCc3nc4ccccc4[nH]3)o2)c(Cl)c1,0%,-2%,1%,-3%,-26%,-4%
CCCn1c(=O)c2sccc2n2c(CCCC(=O)Nc3ccccc3OCC)nnc12,0%,.,.,.,5%,.
CC(=O)Nc1nonc1-c1nnc(SCC(=O)Nc2ccccc2)n1-c1ccccc1,-11%,.,.,.,.,.
Cc1nc(-c2ccc3c(c2)OCO3)cs1,15µM*,6%,14%,17%,?,-4%
COC(=O)C1=C(C)NC2=C(C(=O)c3ccccc32)C1c1cccc(OC)c1 (stereo not drawn),-3%,4%,14%,-1%,.,.
CCOC(=O)Cc1csc(NC(=O)Nc2cccc(OC)c2)n1,15µM*,-2%,-1%,13%,.,.
COc1cccc(CNC(=O)C2CCCN(c3nn4cc(-c5ccc(C)cc5)nc4s3)C2)c1 (stereo not drawn),7.6µM*,.,.,.,.,.
CC(=O)c1ccc(NC(=O)CSc2n[nH]c(-c3cccnc3)n2)cc1,?,7%,8%,-3%,.,.
